In PubChem BioAssay (NCI) one finds growth data, which are given here for 14 compounds.

Compounds without any hit were thinned out: in the full panel of roughly 83,000, 20% have a hit.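 Compound tested at a single concentration for 48 hours in 96-well plates; a percent growth value below 10 was scored as active.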 A number with no mark means an inactive call. Activity calls are given as the source filed them. *1 amine or outer side, *2 acyl side, *3 side chain or, on linkers, in order; H or OH if unused. Where a SMILES comes first, the peptide text is derived from it. Bridges are numbered along the chain shown (N, C = ends). Roman numbers before positions name the chains, in order. [ ]: non-standard residue; d: D form. Actinocin(1to9) = Cc1c2oc3c(C)ccc(C(=O)[*:2])c3nc-2c(C(=O)[*:1])c(N)c1=O; NMeV = CN[CH](C(=O)O)C(C)C; Sar = CNCC(=O)O

Test systems include NCI-H23 lung; NCI-H226 lung; NCI-H322M lung; HOP-62 NSCLC; NCI-H460 lung; HOP-92 NSCLC; NCI-H522 lung; A549/ATCC NSCLC; 786-0 renal; COLO 205 colon.
Test in all cases: NCI-60 one-dose screen, 48 h (100 = growth as untreated, 0 = no growth, -100 = all killed)
Holding throughout (conditions): 10 µM unless noted

`O=C(Cc1nc2cc(Cl)c(Cl)cc2nc1CC(=O)c1ccccc1)c1ccccc1`: the growth in the experiment with NCI-H23 lung is 77.3%; in the experiment on NCI-H226 lung it was 70.4%; in the experiment on NCI-H322M lung it was 80.9%; in the experiment with HOP-62 NSCLC, 70.5%; with NCI-H460 lung, 73.4%; with HOP-92 NSCLC, 67.3%. Besides, the growth with NCI-H522 lung was 58.2%; in the experiment on A549/ATCC NSCLC, 74.4%; in the experiment with 786-0 renal it was 67.6%; in the experiment with COLO 205 colon it was 76.3%.

`CC(C)(C)c1ccc(O)c(-c2ccccc2)c1`: the growth in the experiment on NCI-H23 lung is 105%; in the experiment with NCI-H226 lung, 122%; in the experiment with NCI-H322M lung, 104%; with HOP-62 NSCLC, 112%; in the experiment with NCI-H460 lung, 112%; in the experiment on HOP-92 NSCLC, 94.5%. In addition, the growth is 83.5% with NCI-H522 lung, 109% in the experiment with A549/ATCC NSCLC, 109% in the experiment on 786-0 renal and 105% in the experiment on COLO 205 colon.

Take `O=C1CSC(=S)N1Cc1cccnc1`: the growth is 101% in the experiment on NCI-H23 lung; 109% in the experiment on NCI-H226 lung; 85.7% with NCI-H322M lung; 78.4% with HOP-62 NSCLC; 106% in the experiment on NCI-H460 lung; 83.9% in the experiment on HOP-92 NSCLC. Besides, the growth is 36.8% in the experiment with NCI-H522 lung, 95.4% in the experiment on A549/ATCC NSCLC, 44.6% with 786-0 renal and 53.6% in the experiment with COLO 205 colon.

On to `O=S(=O)(O)c1cnccn1`, for which the growth was 97.6% in the experiment with NCI-H23 lung; 104% with NCI-H226 lung; 101% in the experiment on NCI-H322M lung; 71.6% in the experiment with HOP-62 NSCLC; 123% in the experiment with NCI-H460 lung; 94.2% in the experiment with HOP-92 NSCLC. Also, the growth in the experiment with NCI-H522 lung was 96%; in the experiment with A549/ATCC NSCLC it was 73.9%; in the experiment with 786-0 renal, 97.8%; in the experiment on COLO 205 colon it was 107%.

For `O=C(Nc1ccc(Cl)c(Cl)c1)OCc1ccco1`, the growth in the experiment on NCI-H23 lung was 58.5%; in the experiment on NCI-H226 lung, 63.9%; in the experiment with NCI-H322M lung it was 56.6%; with HOP-62 NSCLC, 49.3%; with NCI-H460 lung, 26.4%; with HOP-92 NSCLC it was 58.9%. In addition, the growth is 5.5% (active) with NCI-H522 lung, 34.9% with A549/ATCC NSCLC, 57.5% with 786-0 renal and 64.8% in the experiment with COLO 205 colon.

For `C[C@@]1(CO)[C@H](O)CC[C@@]2(C)[C@H]1CC[C@H]1C[C@@H]3C[C@@]12CC[C@@]3(O)COC(=O)CN`, the growth is 21.5% in the experiment with NCI-H23 lung; 62% with NCI-H226 lung; 78.1% in the experiment with NCI-H322M lung; 37.6% in the experiment on HOP-62 NSCLC; 12% in the experiment with NCI-H460 lung; 45.4% with HOP-92 NSCLC. Further, the growth is 49% with NCI-H522 lung, 3.43% (active) with A549/ATCC NSCLC, 14.9% in the experiment on 786-0 renal and 47% in the experiment with COLO 205 colon.

Consider `CCOc1cc(F)c([N+](=O)[O-])cc1[N+](=O)[O-]`, for which the growth is 38.9% with NCI-H23 lung; 95.3% with NCI-H226 lung; 103% with NCI-H322M lung; 93.8% in the experiment on HOP-62 NSCLC; 106% with NCI-H460 lung; 72.1% in the experiment on HOP-92 NSCLC. Also, the growth with NCI-H522 lung is -55.7% (active); with A549/ATCC NSCLC, 90.9%; in the experiment on 786-0 renal, 59.9%; with COLO 205 colon, -48.4% (active).

With `CCc1cccc(CC)c1N1C(=O)C=CC1=O`, the growth in the experiment with NCI-H23 lung was 108%; in the experiment with NCI-H226 lung, 117%; in the experiment with NCI-H322M lung it was 95.3%; with HOP-62 NSCLC, 83.7%; with NCI-H460 lung, 96.1%; with HOP-92 NSCLC it was 56.5%. Besides, the growth is 91.6% with NCI-H522 lung, 71.9% in the experiment with A549/ATCC NSCLC, 82.5% with 786-0 renal and 75.8% with COLO 205 colon.

For the compound `COc1ccc(C(Cn2ccnc2)Sc2ccc(Cl)c(Cl)c2)cc1` (stereo not given), the growth is 82.8% in the experiment on NCI-H23 lung; 69.7% in the experiment with NCI-H226 lung; 91.3% with NCI-H322M lung; 85.5% in the experiment with HOP-62 NSCLC; 78.2% in the experiment with NCI-H460 lung; 50.7% in the experiment with HOP-92 NSCLC. The growth is 60.2% in the experiment with NCI-H522 lung, 88.1% in the experiment on A549/ATCC NSCLC, 77.8% in the experiment with 786-0 renal and 87.6% with COLO 205 colon.

On to `Cc1cc2nc(CC(=O)c3ccncc3)c(=O)[nH]c2cc1C`, for which the growth in the experiment with NCI-H23 lung was 94.2%; with NCI-H226 lung it was 87.4%; in the experiment on NCI-H322M lung, 95.9%; in the experiment with HOP-62 NSCLC it was 95%; in the experiment on NCI-H460 lung, 95.2%; in the experiment with HOP-92 NSCLC, 92.8%. The growth was 87.6% with NCI-H522 lung, 98.5% with A549/ATCC NSCLC, 87.7% in the experiment on 786-0 renal and 130% with COLO 205 colon.

Regarding `CCCCCCCCCCCCCCCCCC1=NCCCN1CCO`, the growth in the experiment on NCI-H23 lung is 106%; with NCI-H226 lung, 103%; with NCI-H322M lung it was 101%; with HOP-62 NSCLC, 90.7%; in the experiment with NCI-H460 lung, 105%; in the experiment with HOP-92 NSCLC, 95.5%. The growth in the experiment with NCI-H522 lung was 103%; in the experiment with A549/ATCC NSCLC, 94.7%; in the experiment on 786-0 renal, 104%; in the experiment with COLO 205 colon, 108%.

As for `CCC(C)C1NC(=O)C(NC(=O)c2c3nc4c(C(=O)NC5C(=O)NC(C(C)CC)C(=O)N6CCCC6C(=O)N(C)CC(=O)N(C)C(C(C)C)C(=O)OC5C)ccc(C)c4oc-3c(C)c(=O)c2N)C(C)OC(=O)C(C(C)C)N(C)C(=O)CN(C)C(=O)C2CCCN2C1=O` (stereo not given) (I: TIP[Sar][NMeV] / II: TIP[Sar][NMeV]; ester I:1-I:C, II:1-II:C; linker I:N-II:N via Actinocin(1to9); configuration not given here), the growth in the experiment with NCI-H23 lung is -51.1% (active); in the experiment on NCI-H226 lung, -16% (active); in the experiment with NCI-H322M lung, -2.5% (active); in the experiment on HOP-62 NSCLC, -43.6% (active); in the experiment on NCI-H460 lung, -19.6% (active); in the experiment with HOP-92 NSCLC, -16.6% (active). Moreover, the growth in the experiment with NCI-H522 lung was -45.5% (active); in the experiment on A549/ATCC NSCLC, -15.2% (active); in the experiment on 786-0 renal, -20.8% (active); in the experiment with COLO 205 colon, -67.6% (active).

Turning to `CCOC(=O)C1=C(C(=O)c2ccccc2)C(c2cccc([N+](=O)[O-])c2)C(C(=O)c2ccccc2)=C(C(=O)OCC)N1`, the growth in the experiment with NCI-H23 lung is 86.3%; with NCI-H226 lung it was 84.9%; with NCI-H322M lung, 94.1%; in the experiment with HOP-62 NSCLC, 93%; with NCI-H460 lung it was 98.8%; with HOP-92 NSCLC, 85.6%. Further, the growth with NCI-H522 lung is 83.5%; in the experiment with A549/ATCC NSCLC, 95.3%; in the experiment with 786-0 renal it was 93.9%; in the experiment on COLO 205 colon it was 114%.

In the case of `OC(CSc1ccccc1)CN1CCN(c2ccc(Cl)cc2)CC1` (stereo not given), the growth with NCI-H23 lung was 107%; with NCI-H226 lung, 91.7%; with NCI-H322M lung it was 110%; in the experiment on HOP-62 NSCLC it was 98.3%; with NCI-H460 lung, 109%; in the experiment on HOP-92 NSCLC, 63.8%. The growth in the experiment with NCI-H522 lung was 90.3%; in the experiment with A549/ATCC NSCLC, 98.4%; in the experiment on 786-0 renal, 95.3%; in the experiment on COLO 205 colon it was 107%.
